Assay [1] in a line: A CellTox Green Cytotoxicity Assay to monitor cytotoxicity in HEK293 cells - 32 hour (AID 1224881). Also: nearly all actives have a fitted effect of over 40% in size. Also: potency is read from the fitted curve at half-maximal effect. The gist of the method:
(§1)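 Fluorescence from a DNA-binding dye excluded by viable cells was measured repeatedly in the same HEK293 wells (600 cells/well) during continuous compound exposure at 37 C. Each assay gives one read point: 0, 8, 16, 24, 32 or 40 h.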

Assay [2] in a line: A CellTox Green Cytotoxicity Assay to monitor cytotoxicity in HepG2 cells - 0 hour (AID 1224882). Also: nearly all actives have a fitted effect of over 35% in size. The gist of the method: (§2)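 Real-time cytotoxicity: fluorescence of a cell-impermeant cyanine dye binding DNA of dead HepG2 cells, measured repeatedly (0–40 h) during compound exposure at 37 C. Cells seeded 600/well with reagent, dosed after 5 h.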
Assay [3] is described as follows: A CellTox Green Cytotoxicity Assay to monitor cytotoxicity in HepG2 cells - 32 hour (AID 1224883). Also: nearly all actives have a fitted effect of over 50% in size. Also: potency is read from the fitted curve at half-maximal effect. An outline of the steps:
as §2

Assay [4] in a line: A CellTox Green Cytotoxicity Assay to monitor cytotoxicity in HEK293 cells - 8 hour (AID 1224884). Also: nearly all actives have a fitted effect of over 35% in size. Also: potency is read from the fitted curve at half-maximal effect. The gist of the method: as §1
The nature of assay [5]: qHTS RealTime-Glo MT Cell Viability Assay in HepG2 cells - 16 hour (AID 1224885). Also: nearly all actives have a fitted effect of over 50% in size. Also: potency is read from the fitted curve at half-maximal effect. The gist of the method:
(§3)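 Real-time, nonlytic viability: 600 HepG2 cells/well mixed with NanoLuc enzyme plus prosubstrate; 5 h settle, compound (DMSO) added by pintool; luminescence monitored over 40 h at 37 C.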

The nature of assay [6]: qHTS RealTime-Glo MT Cell Viability Assay in HEK293 cells - 24 hour (AID 1224886). Also: nearly all actives have a fitted effect of over 50% in size. Also: potency is read from the fitted curve at half-maximal effect. The gist of the method:
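Cells + reagent dispensed (600 cells/well, HEK293) → 5 h at 37 C/5% CO2 → 23 nL compound in DMSO pinned → 40 h at 37 C → luminescence read at 0, 8, 16, 24, 32, 40 h.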

Assay [7] is described as follows: qHTS RealTime-Glo MT Cell Viability Assay in HEK293 cells - 8 hour (AID 1224887). Also: nearly all actives have a fitted effect of over 50% in size. Also: potency is read from the fitted curve at half-maximal effect. An outline of the steps: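 Luminescence, which tracks viable cell number through reduction of the prosubstrate to a NanoLuc substrate, was read over continuous 37 C culture. Cells (600/well) were premixed with reagent and rested 5 h before 23 nL of compound in DMSO was pinned.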
Assay [8] is described as follows: qHTS RealTime-Glo MT Cell Viability Assay in HepG2 cells - 0 hour (AID 1224889). Also: nearly all actives have a fitted effect of over 50% in size. An outline of the steps: as §3
Assay [9] is described as follows: A CellTox Green Cytotoxicity Assay to monitor cytotoxicity in HepG2 cells - 8 hour (AID 1224890). Also: nearly all actives have a fitted effect of over 45% in size. Also: potency is read from the fitted curve at half-maximal effect. The gist of the method: as §2
Assay [10] can be described thus: qHTS assay to identify small molecule antagonists of the estrogen receptor alpha (ER-alpha) signaling pathway using the BG1 cell line in the presence of 0.1 nM 17-beta-estradiol - cell viability counter screen (AID 1259241). Also: nearly all actives have a fitted effect of over 40% in size. The gist of the method:
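Estradiol-stimulated (0.1 nM) VM7Luc4E2 cells exposed to compounds 22 hr; viability measured by fluorescence of cleaved CellTiter-Fluor substrate after 30 min.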
(In general: qHTS replaces the single test concentration by a dilution series.)

Assay [11] can be described thus: qHTS assay to identify small molecule HDAC inhibitors (AID 1259364). Also: nearly all actives have a fitted effect of over 45% in size. Also: potency is read from the fitted curve at half-maximal effect. An outline of the steps: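 Luminescence read after 30 min room-temperature HDAC-Glo incubation measures cellular class I/II HDAC activity. Compounds were applied for 2 hr at 37 C to HCT-116 wild-type cells seeded the day before.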
Assay [12] can be described thus: qHTS assay to identify small molecule agonists of the sonic hedgehog signaling (Shh) pathway - cell viability counter screen (AID 1259366). Also: nearly all actives have a fitted effect of over 50% in size. The gist of the method: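 Same-well cytotoxicity read. Gli1-Luc reporter 3T3 cells; compounds 24hr, 37C/5% CO2; CellTiter-Fluor fluorescence.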
Assay [13] is described as follows: qHTS assay to identify small molecule antagonists of the sonic hedgehog signaling (Shh) pathway - cell viability counter screen (AID 1259367). Also: nearly all actives have a fitted effect of over 55% in size. Also: potency is read from the fitted curve at half-maximal effect. The gist of the method: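 CellTiter-Fluor signal in conditioned medium-stimulated 3T3 Gli1-Luc cells, 23 hr compound exposure, 37C.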
Assay [14] is described as follows: qHTS assay to identify small molecule agonists of the sonic hedgehog signaling (Shh) pathway (AID 1259368; calls by dose curve;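 also: NIH/3T3-derived 3T3Gli1-Luc cells carrying a stable Gli1-driven firefly luciferase reporter; series mostly up to about 92 µM; nearly all actives have a fitted effect of over 15% in size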). The gist of the method:
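Luminescence was read after 30 min at room temperature with luciferase reagent. Before that, 3T3Gli1-Luc cells (NIH/3T3 clone, stable Gli1-Luc reporter; 2,000/well) were exposed to compounds for 24 hr at 37C, 5% CO2, compounds being added 4 hr post-plating.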

Assay [15] in a line: A CellTox Green Cytotoxicity Assay to monitor cytotoxicity in HEK293 cells - 16 hour (AID 1224888). Also: nearly all actives have a fitted effect of over 35% in size. An outline of the steps:
as §1

A short description of assay [16]: qHTS assay to identify small molecule antagonists of the androgen receptor (AR) signaling pathway using the MDA cell line in the presence of 0.5 nM R1881 - cell viability counter screen (AID 1259242). Also: nearly all actives have a fitted effect of over 45% in size. Also: potency is read from the fitted curve at half-maximal effect. An outline of the steps:
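Live-cell protease activity was measured by CellTiter-Fluor fluorescence after 30 min. Before that, MDA-kb2 MMTV-luciferase cells had 16 hr at 37C without CO2, exposed to test compounds and 0.5 nM R1881 final.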

Assay [17] has as its target Estrogen receptor (Homo sapiens) (UniProt P03372). The assay can be described thus: qHTS assay to identify small molecule antagonists of the estrogen receptor alpha (ER-alpha) signaling pathway using the BG1 cell line in the presence of 0.1 nM 17-beta-estradiol (AID 1259244). Also: nearly all actives have a fitted effect of over 50% in size. An outline of the steps:
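Luciferase luminescence (ONE-Glo, 30 min at room temperature) was read after 22 hr at 37C exposure to compounds plus 17beta-estradiol at 0.1 nM final. Cells were VM7Luc4E2 with endogenous ER-alpha and an ERE-driven luciferase, pre-cultured 5 days in hormone-depleted medium.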

Assay [18] can be described thus: qHTS assay to identify small molecule HDAC inhibitors - cell viability counter screen (AID 1259365). The gist of the method: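 After overnight seeding at 1,500 cells per well, wild-type HCT-116 cultures took up compounds in DMSO for 2hr at 37 C. Viable cell content came from luminescence with CellTiter-Glo.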
The nature of assay [19]: qHTS assay to identify small molecule phospholipidosis (PLD) inducers (AID 1259344; active = well fitted curve in the direction sought with a large enough effect; an effect the other way counts as inactive or inconclusive). The gist of the method:
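Accumulated phospholipid, stained red by LipidTOX during 24 h compound treatment of HepG2 cells at 37 C, is quantified from images as pit number and intensity, normalised per cell using Hoechst-stained nuclei.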

Assay [20] has as its target Androgen receptor (Homo sapiens) (UniProt P10275). As to the kind of experiment: qHTS assay to identify small molecule antagonists of the androgen receptor (AR) signaling pathway using the MDA cell line in the presence of 0.5 nM R1881 (AID 1259243). Also: nearly all actives have a fitted effect of over 50% in size. The gist of the method: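 Luminescent reporter readout (ONE-Glo, 30 min, room temperature) after 16 hr co-treatment of MDA-kb2 cells with test compounds and 0.5 nM R1881 final, at 37C without CO2. The MMTV-driven luciferase responds to both AR and GR.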

Several values for one entry are separate records, joined by “and”; a condition that tells them apart may be missing. Identical values can stand only once. Records with an inconclusive call do not appear. A structure can be active in one record and inactive in another. Activity calls are given as the source filed them. Unless noted, calls follow the shape of the dose curve; as a rule, active = well fitted curve in the direction sought with a large enough effect in the repeat runs; inconclusive = weak or mixed curves; inactive = no such curve, though single readings can be large; an effect the other way counts as inactive or inconclusive.

Chain of Androgen receptor (Homo sapiens) (P10275 whole entry, looked up): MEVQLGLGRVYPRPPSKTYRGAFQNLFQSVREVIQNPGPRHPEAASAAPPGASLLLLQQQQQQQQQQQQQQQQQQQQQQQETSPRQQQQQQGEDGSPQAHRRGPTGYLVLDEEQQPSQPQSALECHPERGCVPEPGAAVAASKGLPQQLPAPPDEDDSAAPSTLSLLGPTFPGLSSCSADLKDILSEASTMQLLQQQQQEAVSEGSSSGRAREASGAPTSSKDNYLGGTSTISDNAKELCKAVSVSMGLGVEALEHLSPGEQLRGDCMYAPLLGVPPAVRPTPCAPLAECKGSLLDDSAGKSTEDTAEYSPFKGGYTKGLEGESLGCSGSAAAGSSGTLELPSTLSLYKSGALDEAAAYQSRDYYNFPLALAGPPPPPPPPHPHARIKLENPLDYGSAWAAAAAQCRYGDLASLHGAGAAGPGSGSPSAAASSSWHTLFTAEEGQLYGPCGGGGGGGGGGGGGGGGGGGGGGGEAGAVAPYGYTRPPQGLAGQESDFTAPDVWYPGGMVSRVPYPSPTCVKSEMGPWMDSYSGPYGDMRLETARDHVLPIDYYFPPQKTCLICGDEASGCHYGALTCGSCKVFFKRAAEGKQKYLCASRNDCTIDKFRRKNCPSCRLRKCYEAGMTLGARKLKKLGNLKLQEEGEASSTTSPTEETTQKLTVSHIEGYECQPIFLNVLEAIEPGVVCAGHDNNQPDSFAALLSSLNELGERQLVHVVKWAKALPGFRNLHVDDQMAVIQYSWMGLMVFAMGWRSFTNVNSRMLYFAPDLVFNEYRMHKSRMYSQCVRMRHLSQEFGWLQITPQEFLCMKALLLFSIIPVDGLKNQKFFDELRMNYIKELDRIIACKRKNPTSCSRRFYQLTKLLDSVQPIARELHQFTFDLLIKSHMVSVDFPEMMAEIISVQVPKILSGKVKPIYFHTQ
Chain of Estrogen receptor (Homo sapiens) (P03372 whole entry, looked up): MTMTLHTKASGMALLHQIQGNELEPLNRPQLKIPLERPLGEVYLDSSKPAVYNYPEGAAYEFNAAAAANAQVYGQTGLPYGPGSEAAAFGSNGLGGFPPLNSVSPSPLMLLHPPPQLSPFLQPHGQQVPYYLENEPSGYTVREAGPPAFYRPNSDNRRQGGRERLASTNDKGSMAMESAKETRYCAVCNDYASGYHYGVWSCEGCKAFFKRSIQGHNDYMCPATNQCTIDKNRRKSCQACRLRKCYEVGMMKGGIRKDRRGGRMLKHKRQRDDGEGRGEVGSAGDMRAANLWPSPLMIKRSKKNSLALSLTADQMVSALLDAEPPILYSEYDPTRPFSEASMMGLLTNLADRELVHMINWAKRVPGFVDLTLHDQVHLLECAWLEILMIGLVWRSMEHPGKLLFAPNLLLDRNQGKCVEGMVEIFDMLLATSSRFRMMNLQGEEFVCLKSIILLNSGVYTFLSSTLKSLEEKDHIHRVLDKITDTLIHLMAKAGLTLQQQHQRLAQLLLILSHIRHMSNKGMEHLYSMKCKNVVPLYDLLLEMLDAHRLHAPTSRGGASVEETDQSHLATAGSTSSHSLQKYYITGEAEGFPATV

Consider `OC(c1ccc(Cl)cc1)(c1cncnc1)c1ccccc1Cl` (centres undefined), for which the Potency in [1] was 25 µM (active) and inactive; in assay [3], 17.7 µM (active) and inactive; in assay [5], 39.6 µM (active); in assay [6], 7.04 µM (active); in [7], 22.3 µM (active). Moreover, the Potency result in [2], in [4], in assay [8], in [9], in [10] and in assay [11] was “inactive” in each case. In addition, the Potency entry in assay [12], in [13] and in assay [14] was “inactive” each time.
In the case of `N#Cc1cccnc1`, the Potency result in [1], in assay [2], in assay [3], in assay [4], in assay [5] and in [6] was “inactive” each time. Also, the Potency result in [7], in [15], in [8], in [10], in assay [16] and in [17] was “inactive” each time. Besides, the Potency entry in assay [11], in [18] and in assay [13] was “inactive” in each case.
With `C[N+](C)(C)CC(=O)[O-]`, the Potency result in assay [1], in assay [2], in assay [3], in assay [4], in assay [5] and in [6] was “inactive” in each case. Moreover, the Potency entry in [7], in [15], in [8], in assay [10], in assay [16] and in [17] was “inactive” throughout. Besides, the Potency entry in [11], in assay [18], in assay [12] and in assay [13] was “inactive” each time. In addition, in assay [19], the molecule was classed as inactive.
Regarding `COC(=O)Nc1nc2ccccc2[nH]1`, the Potency entry in assay [1], in assay [2], in assay [4], in assay [5], in [6] and in assay [7] was “inactive” in each case. The Potency result in assay [15], in assay [8], in assay [10], in assay [16], in assay [20] and in assay [18] was “inactive” throughout. For the same molecule, the Potency entry in assay [13] and in [14] was “inactive” in each case. Also, the Potency was 6.17 µM (active) and inactive in [3]; 24.3 µM (active) and 27.3 µM (active) in assay [11].
For `CC1=C(C(=O)Nc2ccccc2)SCCO1`, the Potency result in assay [1], in assay [2], in assay [3], in [4], in assay [5] and in assay [6] was “inactive” each time. The Potency result in assay [7], in assay [15], in [8], in [10], in assay [16] and in [20] was “inactive” in each case. Besides, the Potency result in assay [17], in assay [18] and in assay [13] was “inactive” in each case. Further, the Potency in assay [11] was 24.7 µM (active) and 27.3 µM (active).
Consider `CC(C)CON=O`, for which the Potency entry in assay [1], in assay [2], in assay [3], in assay [4], in assay [5] and in [6] was “inactive” each time. Besides, the Potency result in assay [7], in assay [15], in assay [8], in assay [10], in assay [16] and in assay [17] was “inactive” in each case. Further, the Potency entry in assay [11], in assay [18], in assay [12], in assay [13] and in [14] was “inactive” in each case.
For `CCOP(=O)(O)OCC` (tested in a mixture with another compound), the Potency entry in assay [1] is “inactive and 24.3 µM (active)”; in assay [3] it was “inactive and 38.6 µM (active)”; in assay [4], “inactive and 54.5 µM (active)”; in assay [5], “inactive and 48.6 µM (active)”; in assay [6], “inactive and 8.64 µM (active)”; in [7] it was “inactive and 54.5 µM (active)”. Also, the Potency entry in assay [9] was “inactive and 54.5 µM (active)”; in [16], “inactive and 54 µM (active)”; in assay [13], “inactive and 42.9 µM (active)”. The Potency entry in assay [2], in [8], in [10], in [11] and in [18] was “inactive” throughout.

The record behind these values is PubChem BioAssay (Tox21).
